Bioassay records: PubChem, National Center for Advancing Translational Sciences (NCATS)
Compounds with a hit are over-represented: about 19% of the library has one in this group of screens.
HT1080-NT tox – kills 2HG-producing HT-1080-NT fibrosarcoma cells | 360,000 compounds, 1.6% hits | HT-1080-NT fibrosarcoma viability, CellTiter-Glo ATP luminescence, 48 h | AID 686970 | Potency, µM (series often up to 46.1 µM), for inactives: at the highest dose activity, negative = less viability, usual class: cytotoxic;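 also: NT is the 2HG producing partner of a matched IDH1 knockdown line; 0% = DMSO-treated cells and -100% = media-only wells without cells; nearly all actives have a fitted effect of over 55% in size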
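HT-1080-NT fibrosarcoma cells (2HG-overproducing), 750 cells/well in RPMI with 5% FBS, dosed after 2 h and incubated 48 h at 37C. CellTiter-Glo luminescence normalized to DMSO and no-cell wells; concentration-response curves fitted and classed.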
KB-3-1 tox – kills parental KB-3-1 adenocarcinoma cells; KB-3-1 viability, CellTiter-Glo ATP luminescence, 72 h; Potency, µM (top dose mostly 46.1 µM), hits mostly cytotoxic; 400,000 compounds, 1.4% hits; AID 1347075; also: nearly all actives have a fitted effect of over 60% in size
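Cells are dispensed, compounds pinned in, plates held at 37 °C for 72 h, then CellTiter-Glo is added and luminescence read after 10 minutes. Cell line: parental KB-3-1 in phenol-red-free DMEM, 10% FBS.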
DT40 TDP1 CPT – DT40-hTDP1 cell growth loss with CPT. AID 686979. chicken DT40 Tdp1-/-;hTDP1 cells + 20 nM CPT, ATP luminescence, 48 h. Potency, µM (highest dose often 46.2 µM), inactives show at the top dose activity change, negative = growth inhibition, usual class: inhibitors. 420,000 compounds, 12% hits; also: nearly all actives have a fitted effect of over 55% in size
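Chicken DT40 Tdp1-/- cells stably complemented with human TDP1 were seeded at 400 cells/well in medium containing 20 nM camptothecin, exposed to pin-transferred compounds, and grown at 37 °C for at least 48 hr. Viability was read as ATP luminescence.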
HT1080 IDH1KD tx – kills HT-1080 cells with IDH1 knockdown; 360,000 compounds, 2% hits; HT-1080 IDH1 knockdown viability, ATP luminescence, 48 h; Potency, µM (titrated, usually from 46.1 µM), inactives show top-dose activity, negative = toxicity, usual class: cytotoxic; AID 686971;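 also: 0% = DMSO wells and -100% = cell-free medium wells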
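IDH1KD HT-1080 cells, 750/well, RPMI + 5% FBS; compound pinned after 2 h settling; 48 h, 37 °C; CellTiter-Glo luminescence; % activity normalised to DMSO and no-cell wells; curves fitted, classed by r2 and efficacy.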
TDP1 cell noCPT – qHTS for Inhibitors of human tyrosyl-DNA phosphodiesterase 1 (TDP1): qHTS in cells in absence of CPT | 420,000 compounds, 15% hits | Potency, µM (top dose mostly 46.2 µM), for the others: top-dose activity change, negative = growth inhibition, usual class: inhibitors | DT40 Tdp1-/- hTDP1 cells, no CPT, ATP luminescence, 48 h; also: nearly all actives have a fitted effect of over 55% in size
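Growth kinetics read by CellTiter-Glo luminescence after ≥48 hr at 37 °C. Cells: DT40 Tdp1-/- stably carrying human TDP1, 400 per well, compound exposure in the absence of CPT (DMSO vehicle).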
KB-V1 cytotox – KB-V1 MDR subline cytotoxicity; 400,000 compounds, 3.4% hits; Potency, µM (titrated, usually from 46.1 µM), hits mostly cytotoxic; KB-V1 MDR cells viability, CellTiter-Glo, 72 h; also: nearly all actives have a fitted effect of over 60% in size
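Cytotoxicity toward P-gp-expressing KB-V1 cells was determined as loss of CellTiter-Glo luminescence after 72 h at 37 degrees C. Compounds were tested in quantitative HTS format across a concentration range, with curves fitted to normalized data.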
The depositor's hits bear a star; i = inactive; ? = inconclusive; . = no result given. Calls follow the shape of the dose curve; as a rule, active = well fitted curve in the direction sought with a large enough effect; inconclusive = small, poorly fitted or top-dose-only effect, or another doubt; inactive = no such curve, though single readings can be large; an effect the other way counts as inactive or inconclusive. Unless noted, % is scaled to controls: 0 for no effect and ±100 for the full control effect; potency is read from the fitted curve at half-maximal effect.

SMILES	HT1080-NT tox	KB-3-1 tox	DT40 TDP1 CPT	HT1080 IDH1KD tx	TDP1 cell noCPT	KB-V1 cytotox
COc1ccc(CCNC(=O)CCCn2nc(C)c3sc4ccccc4c3c2=O)c(OC)c1	.	i	23.1µM*	.	?	i
CCn1c(=O)cc(OCC(=O)O)c2ccccc21	9.8%	i	4.2%	8.4%	3.2%	?
C#CCSc1nc2sc3c(c2c(=O)n1-c1cccc(OC)c1)CCN(C(C)=O)C3	.	i	?	.	?	i
CCOC(=O)C1(Cc2cccc(F)c2)CCN(C(=O)c2cnc(C)cn2)CC1	9.1%	i	-21.7%	7.3%	-12.1%	i
O=C(CCC1N=C2c3ccccc3N=C(SCc3ccccc3Cl)N2C1=O)N1CCN(c2ccccc2)CC1 (configuration not stated)	.	i	?	.	20.6µM*	i
O=C(COC(=O)c1cnc(Cl)c(Cl)c1)NC1CCCC1	-4.2%	i	-2.3%	-8.6%	-22.6%	i
C=CC[C@@H](CC(=O)N(CCO)Cc1ccccc1)C(=O)N[C@@H](C)COC(=O)[C@@H](CC=C)Cc1ccc(F)cc1	0.8%	i	?	3.4%	16.4µM*	i
CC(C)c1ccc(S(=O)(=O)c2cn(CC(=O)Nc3ccc(F)cc3)c3ccccc3c2=O)cc1	.	i	-3.2%	.	3.0%	?
Brc1ccc[n+](CCc2ccccc2)c1	.	i	-6.6%	.	-24.0%	i
COc1cccc(C(=O)Nc2nc3ccccc3[nH]2)c1	-26.6%	?	-23.2%	?	?	?
CCSc1nnc(NC(=O)CSc2nnc(Cc3cccn3C)n2-c2ccc(F)cc2)s1	-5.6%	i	-11.2%	5.9%	?	16.4µM*
COc1ccc(CCNC(=O)C(C)n2nc(C)c3sc4ccccc4c3c2=O)cc1OC (configuration not stated)	.	i	14.6µM*	.	18.4µM*	i
COc1ccc(CNCCc2ccccc2)cc1OCC(N)=O	16.6%	i	-3.8%	-13.6%	0.9%	?
C[C@@H]1CN([C@H](C)CO)C(=O)c2c(c3ccccc3n2C)-c2ccccc2CO[C@H]1CN(C)Cc1ccc(Oc2ccccc2)cc1	?	?	?	?	25.9µM*	?
CC1CCN(c2ccc3c(c2)S(=O)(=O)c2cccc(C(=O)NC[C@@H]4CCCO4)c2C3=O)CC1	-16.0%	i	13µM*	-9.4%	?	i
Cc1cccc(Oc2nc3c(c(=O)n(C)c(=O)n3C)n2Cc2ccccc2)c1C	.	i	7.1%	.	?	i
COc1ccccc1CNC(=O)c1ccc2c(c1)CCN2S(=O)(=O)c1ccccc1	.	i	?	.	8.2µM*	i
CC1CCN(C(=O)CCNC(=O)Cn2cnc3sc4c(c3c2=O)CCCC4)CC1	-2.8%	i	-21.8%	-11.1%	-16.1%	?
CCOc1cc(CNc2ccc(N3CCCCC3)cc2)cc(Br)c1OCC(=O)NC(C)(C)C	-11.0%	i	?	-4.8%	16.4µM*	14.6µM*
O=C(Cn1ccc(NC(=O)OCc2ccccc2)nc1=O)NCCCN1CCCC1=O	1.9%	i	-7.5%	1.7%	-3.7%	i
COC(=O)c1ccc(C(=O)NC2CCSc3ccccc32)cc1 (configuration not stated)	0.4%	i	-5.7%	-0.3%	0.2%	i
CN(Cc1ccc(Cl)c(Cl)c1)C(=O)c1cccc(S(=O)(=O)N2CCN(Cc3ccccc3)CC2)c1	-20.2%	9.2µM*	20.6µM*	-18.2%	20.6µM*	i
Cc1cccc(NC(=O)CSc2nc(=O)n(Cc3ccccn3)c3c2CCC3)c1C	.	i	4.4%	.	-14.6%	i
CS(=O)(=O)N1CCC2(CC1)CN(C(=O)Nc1cccc(C#N)c1)C2	.	.	-1.3%	.	3.6%	.
Cc1cccc(NC(=O)CCC2CCN(C(=O)C3CC=CCC3)CC2)c1 (configuration not stated)	-5.5%	i	11.6µM*	12.1%	11.6µM*	?
SMILES	HT1080-NT tox	KB-3-1 tox	DT40 TDP1 CPT	HT1080 IDH1KD tx	TDP1 cell noCPT	KB-V1 cytotox
CCN(CC)CC(O)Cn1c(C)c(-c2ccccc2)c2cc([N+](=O)[O-])ccc21 (configuration not stated)	20.6µM*	?	20.6µM*	?	9.2µM*	i
CC(C)(C(=O)N1CCC1(C)C(=O)NC1Cc2ccccc2C1)c1ccccc1 (configuration not stated)	7.5%	i	16.4µM*	-9.0%	20.6µM*	i
CN(C)CCCN(C(=O)c1cccs1)c1nc2ccc(F)cc2s1	.	i	16.4µM*	.	?	?
C/C(=N\NC(=O)c1ccn(C)n1)c1ccc(NC(=O)C2CCCC2)cc1	8.1%	i	-13.6%	-0.3%	18.4µM*	?
O=C(CSc1nc(-c2cccs2)cc(C(F)(F)F)n1)NCc1ccccc1	-2.0%	i	?	?	23.1µM*	i
CCOC(=O)c1ccc(NC(=O)CSC2=NN3CCCC(=O)N=C3S2)cc1	-2.8%	i	20.6µM*	-11.1%	?	i
O=c1cc(CSc2nnc(COc3cccc4ccccc34)o2)c2ccccc2[nH]1	1.9%	i	?	-7.9%	?	i
COc1ccccc1-n1cc([C@@H]2C[C@H]3CN(c4ccccc4)C(=O)[C@]34CCCN24)cn1	?	i	-6.9%	5.8µM*	2.7%	7.31µM*
CN(C(=O)c1ccncc1)C1CCCCC1	8.1%	i	-0.3%	8.3%	-8.3%	i
CCOC(=O)C1(Cc2cccc(OC)c2)CCN(Cc2cccnc2)CC1	-16.7%	i	?	-14.5%	29.1µM*	i
O=C(NCCCN1CCN(Cc2ccccc2)CC1)c1nnc(Cc2c(F)cccc2Cl)o1	-5.9%	i	-11.1%	-7.9%	-29.5%	?
CCOC(=O)Cc1nnc(NCc2ccccc2)c2ccccc12	4.2%	i	-25.8%	4.2%	-1.2%	i
COc1ccc(Cl)cc1-c1nc(SCC(N)=O)n[nH]1	-7.6%	i	8.3%	9.8%	7.9%	i
COc1ccc(-c2nc(S(=O)(=O)c3ccccc3)c(N3CCC(C)CC3)o2)cc1	.	i	20.6µM*	.	11.6µM*	i
Cc1ccc(Nc2cc(C)nn2-c2nc(C)cc(C)n2)cc1	?	?	5.8µM*	?	5.8µM*	i
O=C(NCc1ccccc1Cl)C1CCN(S(=O)(=O)N2CCCCCC2)CC1	2.4%	i	?	-12.7%	17.8µM*	i
Cc1ccn2c(Nc3ccc(F)cc3)c(-c3ccccn3)nc2c1	.	i	10.3µM*	.	13µM*	?
CC(C)OCCCNC(=O)CCC(=O)NNc1nc2ccccc2c2nc(-c3ccccc3)nn12	-11.7%	i	-78.9%	-3.2%	?	i
